Results reported in PubChem BioAssay AID651635 (National Center for Advancing Translational Sciences (NCATS), 2012).
The whole screen tested about 400,000 compounds, of which about 1,900 (0.47%) were called active. About 14% were inconclusive and are not listed. What follows is part of a selection rich in actives, with near analogues and random picks from the rest. Unmarked numbers belong to inactive results. The call rests on the fitted dose curve; in most records, active means well fitted cell-killing curve with a large enough effect; inconclusive means small, poorly fitted or top-dose-only effect, or effect the other way; inactive means no such curve, though single readings can be large or run the other way.

test: Viability Counterscreen for Primary qHTS for Inhibitors of ATXN expression; conditions: S2 cells (HEK-293 line with an ATXN2-luciferase reporter) viability, CellTiter-Fluor protease fluorescence, 24 h; series mostly up to 56.7 µM; activity change, negative = cytotoxicity: at the top concentration; further: nearly all actives have a fitted effect of over 40% in size
Potency means the concentration at half of the fitted maximal effect.

Compound	activity change, negative = cytotoxicity	Potency
CCOC(=O)[C@]12CCC=C1N(CCC1=CCCCC1)C(=O)[C@H](CC(=O)NCc1ccc(C)o1)C2	-38%	–
O=C1NC(CC(=O)N2CCC(n3c(C4CCC4)nc4cccnc43)CC2)c2ccccc21 (stereo not given)	-16%	–
CC(=O)Nc1ccc(-c2csc(NC(=O)Nc3ccccc3)n2)cc1	–	15 µM (active)
O=C(NCC1Cc2cc(F)cc(-c3cnccn3)c2O1)C1COc2ccccc2O1 (stereo not given)	-9.12%	–
COC(=O)/C=C(/C)N	-9.41%	–
COc1ccccc1NC(=O)c1oc2ccccc2c1NC(=O)COc1ccccc1OC	-17.9%	–
CC(C)(C)S(=O)N1Cc2cc(C(=O)NCCCN3CCOCC3)nc(-c3cccc(-c4cc5ccccc5o4)c3)c2[C@H]1CCO (stereo not given in full)	-37.5%	–
O=C(CCN1Cc2ccccc2OC(c2ccccc2)C1)N[C@@H]1CS(=O)(=O)C[C@H]1O (stereo not given in full)	-3.77%	–
CC(Oc1ccccc1)C(=O)N[C@@H]1C(=O)N2[C@@H]1SC(C)(C)[C@@H]2C(=O)O (stereo not given in full)	-12.4% [at 25.4 µM]	–
CC[n+]1cc(C)ccc1/C=C/c1ccc(N(C)C)cc1	–	25.1 µM (active)
COc1cc(-c2cccnc2)cc2c1OCCN(C(=O)Cc1csc(C)n1)C2	-16.2%	–
Oc1[nH]c2ccccc2c1N=Nc1c(F)c(F)c(F)c(F)c1F	-34.7%	–
CCCCC[C@H](C)N1C[C@@H](COCc2ccccc2)Oc2cc(N3CC[C@@H](N(C)C)C3)ccc2S1(=O)=O	–	25.1 µM (active)
CNN/C(N=Cc1ccc([N+](=O)[O-])s1)=N\S(=O)(=O)c1cc(C)c(Cl)cc1SCc1ccccc1	-34.8%	–
COC(=O)c1nc(Cl)c(Cl)nc1N	–	15.8 µM (active)
CN1CCN(c2nc3c(c(=O)[nH]c(=O)n3C)n2Cc2cccc3ccccc23)CC1	-28.2%	–
CC(OC(=O)c1cccc(S(=O)(=O)N2CCOCC2)c1)C(=O)NCC1CCCCC1 (stereo not given)	-31.2%	–
COc1ccc(C(C#N)=C2C=CC(=NO)c3ccccc32)cc1	-0.613%	–
CCCCN1CC(COCc2ccccc2)OCCS1(=O)=O (stereo not given)	-18.3%	–
Cc1oc2ccc(O)c(CN3CCCCC3)c2c1C(=O)Nc1cccc(C(F)(F)F)c1	–	28.2 µM (active)

Compound	activity change, negative = cytotoxicity	Potency
CC1(C(=O)NCC2CCOCC2)Cc2c(-c3cccc(C(N)=O)c3)ccnc2O1 (stereo not given)	-23.9%	–
Cc1oc2ccc(O)c(CN3CCOCC3)c2c1C(=O)Nc1cccc(Cl)c1C	-18.9%	–
O=[N+]([O-])c1cc(S(=O)(=O)Nc2cccc(Cl)c2)ccc1N=Nc1c(O)[nH]c2ccccc12	–	28.2 µM (active)
COc1ccccc1-c1ccnc(-n2ncc(C(=O)NCCc3ccncc3)c2C)n1	-6.5%	–
COC(=O)c1nn(-c2cccc(Cl)c2)ccc1=O	5.56%	–
Cc1cc2ncn(CCCCOc3ccccc3)c2cc1C	–	inactive
Cc1cc2nc(C)n(CCCNC(=O)Nc3ccccc3)c2cc1C	-11.2%	–
COCCN1CCN(C(=O)c2sc3ncnc(NCC4CCCO4)c3c2C)CC1 (stereo not given)	-15.3%	–
COc1cc2[nH]c(C)c(CCN3CCN(c4ccccc4)CC3)c2cc1OC	-20.5%	–
COc1ccc(OCCCn2c(C)nc3cc(C)c(C)cc32)cc1	–	28.2 µM (active)
O=C(CSC1=NCCS1)Nc1nc(-c2ccccc2)cs1	-18.4%	–
CCc1nc2c(OCCc3cccc(OC)c3)cccn2c1N(C)C(=O)c1ccc(C)cc1	-21.3%	–
Cn1c(=O)[nH]c(=O)c2c1nc(N1CCN(C(c3ccccc3)c3ccccc3)CC1)n2CCO	–	3.16 µM (active)
Cc1ccccc1-c1ccc2c(c1)O[C@@H](CN(C)Cc1ccc(C(=O)O)cc1)[C@@H](C)CN([C@H](C)CO)S2(=O)=O	-7.46%	–
CC1CN(C(=O)c2ccc([N+](=O)[O-])s2)CC(C)O1 (stereo not given)	-21.9%	–
COCc1cccc(-c2csc(C(O)c3ccc(F)cc3)n2)c1 (stereo not given)	-24.3%	–
O=[N+]([O-])c1ccc(C=Nc2ccc(Cl)cc2Cl)s1	–	11.2 µM (active)
COc1cc(C(=O)OC(C)C(=O)NCC2CCCCC2)cc(NC(=O)c2ccco2)c1OC (stereo not given)	–	31.6 µM (active)
CCN1CCN(Cc2c(O)ccc3oc(C)c(C(=O)Nc4ccc(C)cc4C)c23)CC1	-3.39%	–
CC(=O)Nc1ccc(-c2cn3cccnc3n2)cc1	-17.5%	–

Compound	activity change, negative = cytotoxicity	Potency
CCOC(=O)Cc1cccc(-c2cc(CCCCCCc3ccc(O[C@H]4O[C@H](COC(C)=O)[C@@H](OC(C)=O)[C@H](OC(C)=O)[C@@H]4OC(C)=O)c(-c4cccc(CC(=O)OCC)c4)c3)ccc2O[C@H]2O[C@H](COC(C)=O)[C@@H](OC(C)=O)[C@H](OC(C)=O)[C@@H]2OC(C)=O)c1	-7%	–
CCC(C(=O)OCCN(CC)CC)c1ccccc1 (stereo not given)	–	inactive
CC(OC(=O)c1ccc([N+](=O)[O-])cc1)C(=O)NCC1CCCCC1 (stereo not given)	-6.52%	–
CCN(CC)CCOC(=O)c1ccc(NC(=O)CNC(=O)c2ccccc2)cc1	-6.36%	–
CN(C)CCNC(=O)c1ccc(-c2cn3c(-c4ccc(Oc5ccccc5)cc4)cnc3cn2)cc1	3.68%	–
CN[C@@H]1[C@@H](O)[C@@H](O[C@@H]2[C@H](O)[C@H](O[C@H]3OC(CN)=CC[C@H]3N)[C@@H](N)C[C@H]2N)OCC1(C)O (stereo not given in full)	-11.6%	–
COC(=O)c1c(C)c(C)nc(N)c1C#N	-3.55%	–
CO/N=C(\C(=O)N[C@@H]1C(=O)N2C(C(=O)O)=C(C[N+]3(C)CCCC3)CS[C@H]12)c1csc(N)n1	-14.3% [at 25.4 µM]	–
CCC1CN(CCNC(=O)c2ccsc2)Cc2cc(OC)ccc2O1 (stereo not given)	-8.37%	–
CO[C@]1(NC(=O)CSC(F)F)C(=O)N2C(C(=O)O)=C(CSc3nnnn3CCO)CO[C@H]21	9.74%	–
CC[C@]1(O)C[C@@H]2CN(CCc3c([nH]c4ccccc34)[C@@](C(=O)OC)(c3cc4c(cc3OC)N(C)[C@H]3[C@@](O)(C(=O)OC)[C@H](OC(C)=O)[C@]5(CC)C=CCN6CC[C@]43[C@@H]65)C2)C1	–	1 µM (active)
O=C(O)c1ccccc1/C=N/Nc1ccc(S(=O)(=O)Nc2ccc(Cl)cc2)cc1[N+](=O)[O-]	-23.7%	–
O=CNc1cc(-c2ccc(C(=O)N3CCOCC3)cc2)cn2c(-c3ccc(F)cc3)cnc12	-26.1%	–
Cn1c(=O)[nH]c(=O)c2c1nc(N1CCN(CCO)CC1)n2CCSc1nc2ccccc2s1	12.4%	–
O=C(Nc1ccncc1)c1ccccc1[N+](=O)[O-]	-7.59%	–
CC[C@H](C)CCCCC(=O)N[C@@H](CCN)C(=O)N[C@H](C(=O)N[C@@H](CCN)C(=O)N[C@H]1CCNC(=O)[C@H]([C@@H](C)O)NC(=O)[C@H](CCN)NC(=O)[C@H](CCN)NC(=O)[C@H](CC(C)C)NC(=O)[C@@H](CC(C)C)NC(=O)[C@H](CCN)NC1=O)[C@@H](C)O	-1.3%	–
NCC[C@H](O)C(=O)N[C@@H]1C[C@H](N)[C@@H](O[C@H]2O[C@H](CN)[C@@H](O)[C@H](O)[C@@H]2O)[C@H](O)[C@@H]1O[C@H]1O[C@H](CO)[C@@H](O)[C@H](N)[C@@H]1O	-2.32% [at 0.575 µM]	–
CCCOc1ccc(F)cc1-c1cc(C(=O)NCc2ccc(F)cc2)[nH]n1	-12.6%	–
CC(=O)Oc1ccccc1C(=O)Nc1ncc([N+](=O)[O-])s1	–	39.8 µM (active)
Cc1csc(NC(=O)Nc2ccccc2[N+](=O)[O-])n1	-25.1%	–
